# From PubChem BioAssay
# HT1080NT lethal = qHTS for induction of synthetic lethality in tumor cells producing 2HG: qHTS for the HT-1080-NT fibrosarcoma cell line; Potency, µM (titrated, usually from 46.1 µM), without a hit: at the highest dose activity, negative = less viability, actives largely listed as cytotoxic; AID 686970, 2013; HT-1080-NT fibrosarcoma viability, CellTiter-Glo ATP luminescence, 48 h; 360,000 tested, 1.6% active;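 also: NT is the 2HG producing partner of a matched IDH1 knockdown line; potency is read from the fitted curve at half-maximal effect; 0% = DMSO-treated cells and -100% = media-only wells without cells; nearly all actives have a fitted effect of over 55% in size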
#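 Luminescent CellTiter-Glo readout after 48 hours of compound exposure at 37 degrees C defined viability of HT-1080-NT cells. Activity was normalized to DMSO wells and cell-free media wells; concentration-response curves were fitted and assigned curve classes.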
# DT40 TDP1 no CPT = qHTS for Inhibitors of human tyrosyl-DNA phosphodiesterase 1 (TDP1): qHTS in cells in absence of CPT; DT40 Tdp1-/- hTDP1 cells, no CPT, ATP luminescence, 48 h; Potency, µM (top dose mostly 46.2 µM), without a hit: at the highest dose activity change, negative = growth inhibition, usual class: inhibitors; 420,000 tested, 15% active; also: potency is read from the fitted curve at half-maximal effect; nearly all actives have a fitted effect of over 55% in size
#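 No-CPT arm: Tdp1-/-;hTDP1 DT40 cells (400/well) plus compounds, incubated ≥48 hr at 37 °C. Readout CellTiter-Glo luminescence.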
# DT40 TDP1 CPT = qHTS for Inhibitors of human tyrosyl-DNA phosphodiesterase 1 (TDP1): qHTS in cells in presence of CPT; chicken DT40 Tdp1-/-;hTDP1 cells + 20 nM CPT, ATP luminescence, 48 h; Potency, µM (doses to about 46.2 µM), for the others: at the highest dose activity change, negative = growth inhibition, usual class: inhibitors; 420,000 tested, 12% active; also: potency is read from the fitted curve at half-maximal effect; nearly all actives have a fitted effect of over 55% in size
#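 Cell growth measured by CellTiter-Glo luminescence after a minimum 48 h, 37 C compound exposure with 20 nM CPT in Tdp1-knockout DT40 cells stably expressing hTDP1, seeded 400/well; qHTS titration format.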
# HT1080 IDH1KD tx = qHTS for induction of synthetic lethality in tumor cells producing 2HG: qHTS for the HT-1080-IDH1KD cell line. HT-1080 IDH1 knockdown viability, ATP luminescence, 48 h. Potency, µM (top dose mostly 46.1 µM), inactives show top-dose activity, negative = toxicity, usual class: cytotoxic. 360,000 tested, 2% active;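 also: potency is read from the fitted curve at half-maximal effect; 0% = DMSO wells and -100% = cell-free medium wells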
#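 % activity derives from luminescence (CellTiter-Glo), normalised to DMSO and no-cell wells. HT-1080-IDH1KD cells, 750/well, had 48 h compound exposure at 37 °C.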
# IL-1B inflam inh = qHTS for Inhibitors of Inflammasome Signaling: IL-1-beta AlphaLISA Primary Screen | THP-1 LPS/ATP IL-1B secretion, AlphaLISA, 16 h; stronger effect = lower value | activity change, % at 57.5 µM | 360,000 tested, 4.7% active | AID 743279, 2014; in the data active = activity change below about -50%; inconclusive = mostly about -30% to -49%
#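 Secreted IL-1B measured by AlphaLISA bead assay after 16 h compound exposure of THP-1 cells; compounds (final up to 57.5 uM) added 1 h before LPS (250 ng/mL) and ATP (1.25 mM) stimulation; lower signal means less secretion.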
# An asterisk follows results filed as active; ? = inconclusive; . = no result given; [ ] = remark or other dose. An excerpt weighted towards active compounds, which were near 19% of everything screened. Unless noted, calls follow the shape of the dose curve; as a rule, active = well fitted curve in the direction sought with a large enough effect; inconclusive = small, poorly fitted or top-dose-only effect, or another doubt; inactive = no such curve, though single readings can be large; an effect the other way counts as inactive or inconclusive. Unless noted, % is scaled to controls: 0 for no effect and ±100 for the full control effect.
SMILES,HT1080NT lethal,DT40 TDP1 no CPT,DT40 TDP1 CPT,HT1080 IDH1KD tx,IL-1B inflam inh
O=C(c1cccnc1)N1c2ccccc2Sc2ccccc21,-3%,15µM*,15µM*,-11%,-16
COc1cc(NC(=O)CCc2c(C)noc2C)c(C(=O)O)cc1OC,5%,-23%,0%,-1%,17
CCOC(=O)[C@]12CCCC=C1N(Cc1ccc(Cl)cc1Cl)C(=O)[C@H](CC(=O)N1CCN(C(=O)C3CC3)CC1)C2,-1%,?,?,4%,0
Cc1c(C)n(CC(O)CN2CCCCC2)c2ccccc12 (centres undefined),-24%,-21%,-9%,-11%,?
CS(=O)(=O)n1nc(OC(=O)c2cccc3ccccc23)cc1N,?,-17%,-28%,?,-57*
O=C(CCc1nc2ccccc2c(=O)[nH]1)N1CCN(S(=O)(=O)c2ccc(F)cc2)CC1,-15%,5%,?,-23%,15
C=C(C)c1ccc(C(C)(C)NC(=O)NCc2ccco2)cc1,0%,-19%,-10%,-10%[9.24 µM],2
CCOC(=O)Cn1nc(C)c(NC(=O)c2ccc(Cl)c([N+](=O)[O-])c2)c1C,-15%,?,-24%,-14%,-85*
O=C(Nc1ccccc1N1CCN(C(=O)c2ccc(Cl)cc2)CC1)c1ccc2c(c1)OCO2,-3%,-45%,-54%,-2%,9
CN(c1ccccc1)S(=O)(=O)c1ccc(C(=O)NCC(c2ccco2)N2CCCCC2)cc1 (centres undefined),14%,15µM*,?,1%,16
Cc1ccc(/C=N\NC(=O)/C(=C\Nc2nccc(C)n2)NC(=O)c2ccccc2)cc1,15%,-26%,-30%,2%,-2
CC1CC(C)CN(C(CCc2ccccc2)C(=O)NC2CCCCC2)C1 (centres undefined),-3%,-16%,?,2%,7
Cc1nc(-c2ccc(C(=O)Nc3ccccc3F)cc2)cs1,12µM*,?,-18%,21µM*,-14
Cc1ccc(C(=O)CSc2nc3cc(S(=O)(=O)N4CCOCC4)ccc3o2)cc1,-1%,?,18µM*,1%,-10
COC(=O)c1cc(=O)nc(NNC(C)=O)s1,23%,-5%,-2%,1%,23
CCN(CC)S(=O)(=O)c1cccc(NC(=O)COc2ccc(C#N)cc2OC)c1,-10%,23µM*,?,-2%,34
CCCCCCCCN1C(=O)[C@H](CC(=O)N2CCSCC2)C[C@@]2(C(=O)OC)CCCCC=C12,?,?,?,?,-68*
COc1ccc(CCNc2oc(COc3ccccc3Cl)nc2C#N)cc1OC,-1%,?,?,-13%,-21
O=[N+]([O-])c1ccc(-c2nc(-c3cccs3)c(-c3cccs3)[nH]2)cc1,?,12µM*,12µM*,-18%,-81*
COc1ccc(CCN(C)Cc2ccc(OC)c(OCc3ccccc3)c2)cc1OC,-8%,23µM*,?,?,-21
O=C(CSc1ccccc1)Nc1nc2ccccc2[nH]1,12µM*,21µM*,?,?,26
Nn1c(SCC(=O)N2CCCC2=O)nnc1-c1cccs1,6%,0%,-1%,2%,4
Cc1cccnc1Nc1nc(-c2ccccn2)cs1,1.3µM*,0.15µM*,0.13µM*,1µM*,-111*
CC1(c2ccccc2Br)NC(=O)N(CC(=O)NC2CCCCC2)C1=O (centres undefined),-4%[9.24 µM],3%,-9%,3%,-7
CCOC(=O)c1c(C)oc2nc(C)nc(NCc3ccc(F)cc3)c12,.,16µM*,?,.,.
SMILES,HT1080NT lethal,DT40 TDP1 no CPT,DT40 TDP1 CPT,HT1080 IDH1KD tx,IL-1B inflam inh
O=C(CN1CCN(c2ccc(O)cc2)CC1)Nc1ccccc1C(=O)NCCc1ccccc1,-3%,26µM*,?,0%,0
Fc1ccc(-c2csc(NC(=S)Nc3ccccc3)n2)cc1,-19%,?,21µM*,-20%,31
Cc1ccc(CNC(=O)C2CCN(S(=O)(=O)c3ccc4[nH]c(=O)ccc4c3)CC2)cc1,.,7%,-17%,.,.
CC(C)(C)OC(=O)NCc1ccc(NC(=O)c2nc[nH]c2C(=O)NCCCNC(=O)c2[nH]cnc2C(=O)Nc2ccc(CNC(=O)OC(C)(C)C)cc2)cc1,-5%,26µM*,13µM*,0%,84
CCCCCCc1ccc(N2C[C@H](CCCCC)[C@@H](CC(=O)NCc3ccc(OC)cc3)C2=O)cc1,7%,13µM*,?,6%,-5
N#CC1=C(S)N(c2ccccc2)C(c2ccco2)NC1=O (centres undefined),12%,-6%,1%,9%,1
O=C(NCc1cccc(F)c1)c1ccc2nc(N3CCCCC3)sc2c1,.,-29%,?,.,.
Nc1c(NCCN2CCOCC2)c2ccccc2oc1=O,1%,9.2µM*,5.2µM*,2%,29
Cn1cc(CN2CCC(n3nccc3NC(=O)c3ccccc3Cl)CC2)c2ccccc21,?,?,-78%,?,-82*
CO/N=C/C1CCN(c2ncc(C(F)(F)F)cc2Cl)C1=O (centres undefined),12%,-1%,-4%,17%,3
COCCNC(=O)C1(C)CCCN(C(=O)c2cccc(Cl)c2)C1 (centres undefined),-1%,-2%,-22%,0%,5
Cc1ccnc(NC(=O)C(Cc2ccccc2)NC(=O)c2ccccc2)c1 (centres undefined),-10%,16µM*,?,-12%,-30
CC(C)OCCCN(CC(O)c1ccccc1)CC(O)c1ccccc1 (centres undefined),2%,?,?,10%,-7
CC1CC(C)CN(C(=O)CCCn2c(=O)c3cccn3c3cccnc32)C1 (centres undefined),-9%,1%,-20%,-3%,-23
Cc1cc(C)nc(S/C=C/C(=O)c2ccccc2F)n1,3.7µM*,3.7µM*,2.1µM*,2.9µM*,?
COCCSc1nc2c([nH]c3ccccc32)c(=O)n1-c1ccc(OC)c(OC)c1,.,?,-21%,.,.
